{"source": "PubChem BioAssay (NCI)", "note": "The panel holds about 83,000 compounds, 20% with a hit somewhere; the sample as a whole holds those more often.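 Cells were grown in 96-well plates and exposed to the test compound at a single concentration for 48 hours; results are reported as percent growth, with values below 10 considered active.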 Unmarked numbers belong to inactive results. The source made the active and inactive calls.", "data": [{"test_system": "HL-60(TB) leukemia", "assay": "NCI-60 one-dose screen, 48 h (100 = growth as untreated, 0 = no growth, -100 = all killed)", "details": "10 µM unless noted", "values": [{"smiles": "CC(=O)/C=C/c1cccc2c1C(=O)NC(C)(c1cc3cc(Br)ccc3oc1=O)N2", "note": "(stereo unspecified)", "growth": "-29.3% (active)"}, {"smiles": "CC12CC[C@@H]3[C@]4(C)COC(c5cn[nH]c5-c5cccc(Cl)c5)O[C@@H]4CC[C@@]3(C)[C@@H]1CC(C1=CCOC1=O)O2", "note": "(stereo partly specified)", "growth": "22.3%"}, {"smiles": "O=C(CSc1nc2ccccc2c(=O)[nH]1)NNC(=O)c1ccccc1Cl", "growth": "105%"}, {"smiles": "COc1ccc([C@H](C)Nc2nc(Cl)nc3ccccc23)cc1", "growth": "7.64% (active)"}, {"smiles": "Nc1nn2c(-c3cc4cc(Br)ccc4oc3=O)ccnc2c1N=Nc1ccccc1", "growth": "92.7%"}, {"smiles": "c1n[nH]cc1-c1nc2ccc3[nH]ncc3c2c2c1CC1(CC2)COC1", "growth": "29.1%"}, {"smiles": "Cc1cc(C)nc(NS(=O)(=O)c2ccc(N/C(N)=N/c3nccc(-c4ccccc4)n3)cc2)n1", "growth": "-25.8% (active)"}, {"smiles": "COc1ccc2c(c1)c(-c1cc(N)n3nc(-c4cn(C)c5ccccc45)cc3n1)cn2C", "growth": "-33.1% (active)"}, {"smiles": "OCCn1cc(-c2nc3ccc4[nH]ncc4c3c3c2CCCC3)cn1", "growth": "45.2%"}, {"smiles": "CNS(=O)(=O)N1CCc2c(Br)c3c(c(OC)c2C1CCc1ccccc1)OCO3", "note": "(stereo unspecified)", "growth": "-36.1% (active)"}, {"smiles": "CN(CCSSCCN1CCOCC1)C(=O)Oc1cc2c(c3ccccc13)[C@H](CCl)CN2C(=O)c1cc2cc(OCCCN3CCC3)ccc2[nH]1", "growth": "-45.8% (active)"}, {"smiles": "NS(=O)(=O)c1ccc(NC(=O)CSc2ccc(-c3ccc(Cl)cc3)nn2)c(Br)c1", "growth": "98%"}, {"smiles": "COc1cc2c3c(n(CCCNCCO)c(=O)c2cc1OC)-c1nc2c(cc1C3=O)OCO2", "growth": "38.3%"}, {"smiles": "CC(=O)NS(=O)(=O)c1ccc(NC(=O)CSC2=NC(c3ccccc3)C(C(C)=O)=C(C)N2)cc1", "note": "(stereo unspecified)", "growth": "97.4%"}, {"smiles": "CNS(=O)(=O)c1ccc(Nc2ccc(C(F)(F)F)cc2)c(-c2cn(C)cn2)c1", "growth": "48%"}, {"smiles": "COC(=O)c1c(C(=O)OC)c2c3ccccc3c3ccccc3n2c1C(=O)C(C)(C)C", "growth": "72.5%"}, {"smiles": "COc1ccc(NCc2cn(-c3ccc(C(=O)O)cc3)nc2-c2ccc(F)cc2)cc1C(F)(F)F", "growth": "49.9%"}, {"smiles": "CN(C)CCCNC(=S)Nc1ccc(/C=C/c2ccc(Cl)cc2)cc1", "growth": "-22.4% (active)"}, {"smiles": "CCn1c(SCC(=O)Nc2ccc(-c3nc4ccccc4[nH]3)cc2)nc2ccccc2c1=O", "growth": "0.454% (active)"}, {"smiles": "O=C1Nc2cc(-c3ccc(NS(=O)(=O)c4ccc(C(F)(F)F)cc4)cc3)ccc2/C1=C/c1ccc[nH]1", "growth": "1.77% (active)"}, {"smiles": "O=C(c1ccc(O)cc1)C1[C@H](c2ccc(Br)cc2)[C@@H](c2ccccc2)NC12C(=O)Nc1ccccc12", "note": "(stereo partly specified)", "growth": "50.5%"}, {"smiles": "Nc1cccc(SCc2cc3ccccc3[nH]c2=O)c1", "growth": "42.2%"}, {"smiles": "COc1ccc(-c2cc(C(=O)N=Nc3c(O)[nH]c4ccc(Br)cc34)c3ccccc3n2)cc1", "growth": "21.1%"}, {"smiles": "O=C(COc1ccc(/C=C2/C(=O)Nc3ccc(Cl)cc32)cc1)Nc1ccc(Br)cc1", "growth": "10.3%"}, {"smiles": "COc1cccc(/C=N/NC(=O)c2ccc3nc(-c4ccc(Cl)cc4)[nH]c3c2)c1O", "growth": "-43.4% (active)"}, {"smiles": "Cc1ccc(-c2nc(C#N)c(S(=O)(=O)N3CCN(S(C)(=O)=O)CC3)o2)cc1", "growth": "2.43% (active)"}, {"smiles": "C/C(=C\\CC/C=C(\\C)CC/C=C(\\C)CC[C@@H](O)C(C)(C)O)CC/C=C(\\C)CC[C@@H](O)C(C)(C)O", "growth": "-49.3% (active)"}, {"smiles": "N#C/C(=C\\c1ccc(N(c2ccccc2)c2ccccc2)cc1)C(N)=O", "growth": "68.7%"}, {"smiles": "CCN1C(=O)N(CC)C2NNC(Sc3c(C(=O)O)c4ccccc4n(C4CCCC4)c3=O)=NC21", "note": "(stereo unspecified)", "growth": "-9.96% (active)"}, {"smiles": "COc1cc2c(cc1OC)CN(CCCCOc1cc(O)c3c(=O)cc(-c4ccccc4)oc3c1)CC2", "growth": "7.79% (active)"}, {"smiles": "Cc1cccc(C)c1Nc1nnc(-c2c[nH]c3ccccc23)o1", "growth": "97.2%"}, {"smiles": "COc1ccc(CN2[C@H](C(=O)NCc3ccc(C(=O)NO)cc3)Cc3c([nH]c4ccccc34)[C@H]2C2CC2)cc1", "growth": "11%"}, {"smiles": "O=C(Nc1ccc(Cl)c([N+](=O)[O-])c1)Nc1ccc(Cl)c([N+](=O)[O-])c1", "growth": "2.93% (active)"}, {"smiles": "CCCCCCCCCCCCCCCCCCCC(=O)NCCc1c[nH]c2ccc(O)cc12", "growth": "52.8%"}, {"smiles": "Cn1cc(-c2nc(N)nnc2-c2c[nH]c3ccc(F)cc23)c2cccnc21", "growth": "37.2%"}, {"smiles": "Cc1ccc(NC(=O)CN2CCN(c3ncnc4c3cnn4-c3ccccc3)CC2)cc1", "growth": "95.4%"}]}]}
